Tests used:
Experiment in all cases: log2 ratio of Biotin-Ahx-Ub-VS probe labelling (fragment/DMSO); higher = less target engagement (more negative = stronger competition), active = hit call of the paper (q ≤ 0.05, log2 ratio ≤ -1)
Conditions in all cases: compound concentration: 200 uM; treatment time: 3 h
USP42 = target: T1, USP42 (UniProt Q9H9J4)
T1 sequence (whole entry): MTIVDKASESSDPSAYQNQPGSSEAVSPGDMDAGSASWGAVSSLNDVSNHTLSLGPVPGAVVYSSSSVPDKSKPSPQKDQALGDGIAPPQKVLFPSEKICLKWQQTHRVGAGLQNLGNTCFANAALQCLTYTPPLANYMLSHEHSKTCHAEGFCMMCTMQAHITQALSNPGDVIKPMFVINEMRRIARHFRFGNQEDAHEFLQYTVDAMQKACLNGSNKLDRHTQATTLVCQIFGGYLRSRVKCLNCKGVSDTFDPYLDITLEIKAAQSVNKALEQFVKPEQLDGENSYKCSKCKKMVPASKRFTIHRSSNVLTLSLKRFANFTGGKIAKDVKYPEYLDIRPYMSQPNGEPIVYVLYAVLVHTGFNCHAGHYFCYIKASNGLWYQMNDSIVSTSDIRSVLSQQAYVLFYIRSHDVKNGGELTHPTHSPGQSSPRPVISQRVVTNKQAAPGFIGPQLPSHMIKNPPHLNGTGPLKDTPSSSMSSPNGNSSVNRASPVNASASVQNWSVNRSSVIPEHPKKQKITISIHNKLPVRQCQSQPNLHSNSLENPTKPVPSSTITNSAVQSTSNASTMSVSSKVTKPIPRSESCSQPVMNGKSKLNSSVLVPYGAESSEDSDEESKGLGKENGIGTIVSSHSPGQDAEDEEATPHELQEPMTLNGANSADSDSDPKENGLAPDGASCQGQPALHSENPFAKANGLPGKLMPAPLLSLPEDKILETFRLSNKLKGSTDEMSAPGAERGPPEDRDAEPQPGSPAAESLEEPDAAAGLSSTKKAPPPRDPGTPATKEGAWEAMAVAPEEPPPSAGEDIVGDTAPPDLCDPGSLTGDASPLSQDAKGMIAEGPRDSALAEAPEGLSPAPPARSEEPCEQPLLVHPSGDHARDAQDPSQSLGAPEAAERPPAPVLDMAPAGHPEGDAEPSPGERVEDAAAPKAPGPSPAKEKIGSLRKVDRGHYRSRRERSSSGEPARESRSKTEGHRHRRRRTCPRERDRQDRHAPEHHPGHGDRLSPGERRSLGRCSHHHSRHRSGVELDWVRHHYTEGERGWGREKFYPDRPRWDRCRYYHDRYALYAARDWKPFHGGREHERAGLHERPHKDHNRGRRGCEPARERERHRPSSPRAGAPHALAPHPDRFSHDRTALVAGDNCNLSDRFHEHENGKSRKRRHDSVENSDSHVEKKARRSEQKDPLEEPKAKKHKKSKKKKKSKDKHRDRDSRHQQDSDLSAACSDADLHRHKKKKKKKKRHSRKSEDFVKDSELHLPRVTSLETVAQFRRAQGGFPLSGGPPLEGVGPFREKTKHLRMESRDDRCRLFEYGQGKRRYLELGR
In short: (§1)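 HEK293T lysate (495 µg per sample, in Tris/CHAPS/IGEPAL buffer with protease inhibitors) was treated in triplicate with fragment at 200 µM or with DMSO for 3 h. It was then treated with Biotin-Ahx-Ub-VS (0.5 µM final) for 1 h. Labelled DUBs were NeutrAvidin-enriched, digested with LysC and trypsin, and run by diaPASEF LC-MS/MS. Spectronaut label-free quantities were global-median-normalised. Values are average log2 ratios fragment/DMSO by unpaired t-test, using proteins with ≥2 unique peptides.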

USP46 = USP46 (UniProt P62068)
In short: as §1

USP47 = target: T2, USP47 (UniProt Q96K76)
T2 sequence (whole entry): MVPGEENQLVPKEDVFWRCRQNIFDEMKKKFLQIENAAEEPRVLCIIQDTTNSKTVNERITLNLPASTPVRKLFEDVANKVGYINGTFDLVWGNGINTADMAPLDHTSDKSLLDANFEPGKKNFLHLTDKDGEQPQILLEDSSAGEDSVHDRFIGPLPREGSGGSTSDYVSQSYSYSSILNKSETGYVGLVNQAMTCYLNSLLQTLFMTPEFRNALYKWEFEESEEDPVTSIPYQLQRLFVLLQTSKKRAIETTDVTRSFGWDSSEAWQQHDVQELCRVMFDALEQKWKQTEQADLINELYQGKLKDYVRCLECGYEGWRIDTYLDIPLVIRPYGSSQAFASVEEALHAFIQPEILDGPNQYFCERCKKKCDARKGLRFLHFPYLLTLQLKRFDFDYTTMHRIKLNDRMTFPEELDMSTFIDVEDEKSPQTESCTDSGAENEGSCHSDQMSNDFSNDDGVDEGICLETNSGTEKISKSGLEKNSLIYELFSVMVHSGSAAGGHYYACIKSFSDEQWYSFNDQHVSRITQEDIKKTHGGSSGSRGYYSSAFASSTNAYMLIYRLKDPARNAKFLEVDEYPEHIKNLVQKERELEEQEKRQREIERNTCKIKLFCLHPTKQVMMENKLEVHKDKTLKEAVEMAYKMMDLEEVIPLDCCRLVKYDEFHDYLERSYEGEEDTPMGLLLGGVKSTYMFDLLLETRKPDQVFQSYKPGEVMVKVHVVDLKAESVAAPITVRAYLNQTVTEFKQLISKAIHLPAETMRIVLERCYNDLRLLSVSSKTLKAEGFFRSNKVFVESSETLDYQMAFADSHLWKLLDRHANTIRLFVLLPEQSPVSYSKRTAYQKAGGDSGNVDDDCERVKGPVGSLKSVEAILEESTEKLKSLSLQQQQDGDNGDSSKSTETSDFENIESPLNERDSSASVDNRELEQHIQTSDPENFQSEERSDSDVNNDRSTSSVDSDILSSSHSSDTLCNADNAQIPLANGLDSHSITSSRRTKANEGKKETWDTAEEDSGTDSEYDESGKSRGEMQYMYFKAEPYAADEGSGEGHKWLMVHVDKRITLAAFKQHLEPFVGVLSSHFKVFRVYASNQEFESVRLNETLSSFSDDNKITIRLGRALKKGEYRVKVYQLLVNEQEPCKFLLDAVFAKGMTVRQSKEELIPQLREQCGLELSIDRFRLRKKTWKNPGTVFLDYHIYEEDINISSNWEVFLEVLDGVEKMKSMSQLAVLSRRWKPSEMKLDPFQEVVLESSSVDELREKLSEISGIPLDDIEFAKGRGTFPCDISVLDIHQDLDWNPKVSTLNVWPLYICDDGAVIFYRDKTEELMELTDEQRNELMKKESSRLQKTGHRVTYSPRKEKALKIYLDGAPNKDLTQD
In short: as §1

USP48 = target: T3, USP48 (UniProt Q86UV5)
T3 sequence (whole entry): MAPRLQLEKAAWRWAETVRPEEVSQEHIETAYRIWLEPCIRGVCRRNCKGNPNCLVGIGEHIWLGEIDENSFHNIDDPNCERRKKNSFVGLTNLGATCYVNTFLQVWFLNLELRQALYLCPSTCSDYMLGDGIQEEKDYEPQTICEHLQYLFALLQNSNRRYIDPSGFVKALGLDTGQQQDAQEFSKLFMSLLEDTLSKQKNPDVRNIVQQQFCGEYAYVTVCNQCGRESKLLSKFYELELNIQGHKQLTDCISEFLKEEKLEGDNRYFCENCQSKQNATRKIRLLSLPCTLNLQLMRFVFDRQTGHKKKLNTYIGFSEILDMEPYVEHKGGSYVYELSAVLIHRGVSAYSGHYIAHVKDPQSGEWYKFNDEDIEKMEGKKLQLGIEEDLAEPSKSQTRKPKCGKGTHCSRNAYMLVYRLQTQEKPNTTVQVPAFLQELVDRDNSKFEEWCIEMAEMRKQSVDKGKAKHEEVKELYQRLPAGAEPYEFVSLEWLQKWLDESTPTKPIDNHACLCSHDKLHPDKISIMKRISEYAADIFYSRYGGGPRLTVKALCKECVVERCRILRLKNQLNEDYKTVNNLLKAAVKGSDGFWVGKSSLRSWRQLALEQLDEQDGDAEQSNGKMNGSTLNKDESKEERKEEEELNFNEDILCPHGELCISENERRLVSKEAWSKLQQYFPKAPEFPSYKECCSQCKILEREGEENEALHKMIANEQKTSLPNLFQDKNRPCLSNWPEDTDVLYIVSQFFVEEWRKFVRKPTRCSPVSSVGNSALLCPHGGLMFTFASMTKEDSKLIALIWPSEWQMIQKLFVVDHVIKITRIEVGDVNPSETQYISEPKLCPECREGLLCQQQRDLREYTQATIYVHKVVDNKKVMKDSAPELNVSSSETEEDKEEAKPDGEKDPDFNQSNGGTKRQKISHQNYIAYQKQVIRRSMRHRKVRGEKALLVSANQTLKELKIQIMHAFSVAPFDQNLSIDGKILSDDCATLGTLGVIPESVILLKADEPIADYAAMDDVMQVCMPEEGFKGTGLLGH
In short: as §1

USP5 = target: T4, USP5 (UniProt P45974)
T4 sequence (whole entry): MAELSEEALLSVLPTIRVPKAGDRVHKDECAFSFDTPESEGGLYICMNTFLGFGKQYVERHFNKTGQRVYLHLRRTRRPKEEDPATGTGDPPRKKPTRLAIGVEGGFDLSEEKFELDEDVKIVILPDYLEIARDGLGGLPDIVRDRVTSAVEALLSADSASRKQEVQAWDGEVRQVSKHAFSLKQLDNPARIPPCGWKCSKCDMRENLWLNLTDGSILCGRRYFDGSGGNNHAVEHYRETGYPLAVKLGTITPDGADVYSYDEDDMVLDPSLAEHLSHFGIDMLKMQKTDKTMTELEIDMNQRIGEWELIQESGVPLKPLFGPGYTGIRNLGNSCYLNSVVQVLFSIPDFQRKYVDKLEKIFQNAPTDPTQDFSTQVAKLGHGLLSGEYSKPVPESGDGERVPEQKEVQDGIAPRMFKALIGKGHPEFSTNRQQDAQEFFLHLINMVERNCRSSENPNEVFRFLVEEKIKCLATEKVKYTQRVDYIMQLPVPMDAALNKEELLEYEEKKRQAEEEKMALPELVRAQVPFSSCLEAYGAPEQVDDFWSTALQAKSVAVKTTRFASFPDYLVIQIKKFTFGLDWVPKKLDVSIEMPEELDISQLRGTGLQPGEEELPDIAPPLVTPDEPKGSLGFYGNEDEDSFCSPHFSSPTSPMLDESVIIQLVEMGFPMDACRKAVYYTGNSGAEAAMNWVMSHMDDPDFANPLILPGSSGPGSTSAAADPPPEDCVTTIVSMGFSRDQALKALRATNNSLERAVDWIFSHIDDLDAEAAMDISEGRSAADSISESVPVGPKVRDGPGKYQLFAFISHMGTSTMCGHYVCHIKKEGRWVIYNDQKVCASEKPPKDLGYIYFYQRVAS
In short: as §1

USP54 = USP54 (UniProt Q70EL1)
In short: as §1

USP7 = USP7 (UniProt Q93009)
In short: as §1

USP8 = target: T5, USP8 (UniProt P40818)
T5 sequence (whole entry): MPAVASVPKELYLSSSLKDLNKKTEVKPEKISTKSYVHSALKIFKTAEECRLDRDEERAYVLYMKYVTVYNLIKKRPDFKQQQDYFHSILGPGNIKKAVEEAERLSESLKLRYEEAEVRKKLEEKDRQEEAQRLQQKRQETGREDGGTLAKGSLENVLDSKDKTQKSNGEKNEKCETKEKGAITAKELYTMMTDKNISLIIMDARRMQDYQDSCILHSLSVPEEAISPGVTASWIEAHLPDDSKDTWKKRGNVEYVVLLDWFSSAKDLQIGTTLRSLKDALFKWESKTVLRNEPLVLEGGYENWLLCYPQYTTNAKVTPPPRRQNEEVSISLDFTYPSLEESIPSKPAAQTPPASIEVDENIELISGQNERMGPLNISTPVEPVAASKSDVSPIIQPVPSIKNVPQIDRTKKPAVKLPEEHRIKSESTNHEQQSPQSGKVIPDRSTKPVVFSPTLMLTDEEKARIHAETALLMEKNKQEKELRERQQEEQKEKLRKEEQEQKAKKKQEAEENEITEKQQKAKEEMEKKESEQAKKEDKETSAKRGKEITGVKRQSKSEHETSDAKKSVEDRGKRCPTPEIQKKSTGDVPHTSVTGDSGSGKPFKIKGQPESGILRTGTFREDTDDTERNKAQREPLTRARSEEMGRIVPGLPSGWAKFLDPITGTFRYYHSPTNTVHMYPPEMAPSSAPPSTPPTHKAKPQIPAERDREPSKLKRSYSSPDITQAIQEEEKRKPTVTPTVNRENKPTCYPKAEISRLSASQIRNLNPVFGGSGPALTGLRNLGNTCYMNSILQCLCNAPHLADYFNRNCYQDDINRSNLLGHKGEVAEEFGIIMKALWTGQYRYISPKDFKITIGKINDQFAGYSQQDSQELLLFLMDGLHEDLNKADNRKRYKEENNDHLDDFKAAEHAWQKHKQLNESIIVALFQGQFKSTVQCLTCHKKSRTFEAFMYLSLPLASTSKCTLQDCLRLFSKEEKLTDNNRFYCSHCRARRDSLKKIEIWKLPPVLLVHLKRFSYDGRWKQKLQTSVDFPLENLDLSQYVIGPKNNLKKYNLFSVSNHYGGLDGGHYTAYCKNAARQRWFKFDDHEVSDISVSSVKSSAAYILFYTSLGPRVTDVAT
In short: as §1

Measured: log2 ratio of Biotin-Ahx-Ub-VS probe labelling

Sequence of USP54 (Q70EL1 whole entry): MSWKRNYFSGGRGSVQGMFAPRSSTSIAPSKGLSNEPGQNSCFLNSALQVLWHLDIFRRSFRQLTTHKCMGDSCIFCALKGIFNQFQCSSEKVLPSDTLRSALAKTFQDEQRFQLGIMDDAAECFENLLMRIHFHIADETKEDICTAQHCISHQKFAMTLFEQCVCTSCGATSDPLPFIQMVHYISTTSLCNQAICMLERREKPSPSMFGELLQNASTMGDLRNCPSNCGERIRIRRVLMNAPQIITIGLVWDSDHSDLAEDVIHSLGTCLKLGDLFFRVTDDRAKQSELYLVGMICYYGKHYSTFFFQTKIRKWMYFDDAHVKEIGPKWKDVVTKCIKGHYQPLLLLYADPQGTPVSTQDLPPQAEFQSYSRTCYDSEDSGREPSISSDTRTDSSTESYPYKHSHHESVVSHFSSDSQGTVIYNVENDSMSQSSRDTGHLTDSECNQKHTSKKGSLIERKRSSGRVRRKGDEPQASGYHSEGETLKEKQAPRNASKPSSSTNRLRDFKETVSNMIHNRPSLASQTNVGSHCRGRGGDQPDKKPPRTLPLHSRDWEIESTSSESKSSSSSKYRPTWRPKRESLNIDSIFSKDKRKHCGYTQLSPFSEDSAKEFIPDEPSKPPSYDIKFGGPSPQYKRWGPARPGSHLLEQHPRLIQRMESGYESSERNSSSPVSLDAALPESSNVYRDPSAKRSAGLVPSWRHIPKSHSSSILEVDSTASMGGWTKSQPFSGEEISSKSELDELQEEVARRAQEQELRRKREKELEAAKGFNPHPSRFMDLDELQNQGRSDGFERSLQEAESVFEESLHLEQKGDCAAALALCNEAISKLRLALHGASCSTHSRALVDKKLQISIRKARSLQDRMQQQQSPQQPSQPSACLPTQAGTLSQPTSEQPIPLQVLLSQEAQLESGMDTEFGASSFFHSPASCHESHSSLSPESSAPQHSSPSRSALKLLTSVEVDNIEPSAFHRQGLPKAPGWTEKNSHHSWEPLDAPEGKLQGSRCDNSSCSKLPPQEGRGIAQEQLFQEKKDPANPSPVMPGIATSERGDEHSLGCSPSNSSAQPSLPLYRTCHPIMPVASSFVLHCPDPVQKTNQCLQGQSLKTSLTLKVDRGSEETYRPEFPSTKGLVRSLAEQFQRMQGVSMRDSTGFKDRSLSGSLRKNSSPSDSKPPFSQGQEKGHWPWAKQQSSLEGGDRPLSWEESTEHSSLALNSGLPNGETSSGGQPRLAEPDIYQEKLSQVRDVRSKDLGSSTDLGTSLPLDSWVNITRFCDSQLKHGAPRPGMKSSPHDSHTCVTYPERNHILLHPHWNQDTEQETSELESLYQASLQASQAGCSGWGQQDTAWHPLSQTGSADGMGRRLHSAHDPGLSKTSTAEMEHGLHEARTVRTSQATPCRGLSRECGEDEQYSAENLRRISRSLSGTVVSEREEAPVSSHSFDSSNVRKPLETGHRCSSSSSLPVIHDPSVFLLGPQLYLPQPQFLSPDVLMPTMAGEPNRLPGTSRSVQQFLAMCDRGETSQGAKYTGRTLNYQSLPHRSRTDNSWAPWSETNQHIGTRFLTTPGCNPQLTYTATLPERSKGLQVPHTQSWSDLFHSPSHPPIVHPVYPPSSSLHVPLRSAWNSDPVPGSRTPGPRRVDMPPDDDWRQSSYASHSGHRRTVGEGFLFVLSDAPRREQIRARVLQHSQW
Sequence of USP7 (Q93009 whole entry, looked up): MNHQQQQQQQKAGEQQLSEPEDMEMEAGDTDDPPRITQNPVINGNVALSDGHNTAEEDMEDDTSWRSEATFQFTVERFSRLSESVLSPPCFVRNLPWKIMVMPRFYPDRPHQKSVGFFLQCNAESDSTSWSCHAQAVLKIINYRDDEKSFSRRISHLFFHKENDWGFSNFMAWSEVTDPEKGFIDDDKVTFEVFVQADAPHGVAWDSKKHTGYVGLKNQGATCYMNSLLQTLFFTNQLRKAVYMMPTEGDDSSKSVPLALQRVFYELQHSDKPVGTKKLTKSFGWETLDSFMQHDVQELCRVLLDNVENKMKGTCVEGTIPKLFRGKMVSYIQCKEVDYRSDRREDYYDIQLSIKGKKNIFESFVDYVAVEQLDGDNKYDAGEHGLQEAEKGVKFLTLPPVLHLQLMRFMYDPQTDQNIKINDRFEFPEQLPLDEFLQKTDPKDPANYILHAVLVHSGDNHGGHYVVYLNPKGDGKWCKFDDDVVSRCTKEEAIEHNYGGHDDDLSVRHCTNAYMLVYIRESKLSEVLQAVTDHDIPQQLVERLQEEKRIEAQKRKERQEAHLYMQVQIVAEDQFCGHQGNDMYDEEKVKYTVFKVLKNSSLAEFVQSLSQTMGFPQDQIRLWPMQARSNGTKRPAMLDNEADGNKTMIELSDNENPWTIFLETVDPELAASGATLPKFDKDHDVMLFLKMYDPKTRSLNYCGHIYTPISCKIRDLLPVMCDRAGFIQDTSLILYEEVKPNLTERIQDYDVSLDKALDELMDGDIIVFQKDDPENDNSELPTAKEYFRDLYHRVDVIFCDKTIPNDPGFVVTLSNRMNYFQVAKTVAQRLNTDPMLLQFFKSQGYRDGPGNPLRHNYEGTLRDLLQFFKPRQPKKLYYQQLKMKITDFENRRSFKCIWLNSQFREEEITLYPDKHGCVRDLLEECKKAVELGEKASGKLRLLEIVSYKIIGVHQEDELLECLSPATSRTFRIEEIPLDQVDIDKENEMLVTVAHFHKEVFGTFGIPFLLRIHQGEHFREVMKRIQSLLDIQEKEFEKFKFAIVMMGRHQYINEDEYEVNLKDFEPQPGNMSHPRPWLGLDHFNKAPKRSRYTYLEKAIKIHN
Sequence of USP46 (P62068 whole entry): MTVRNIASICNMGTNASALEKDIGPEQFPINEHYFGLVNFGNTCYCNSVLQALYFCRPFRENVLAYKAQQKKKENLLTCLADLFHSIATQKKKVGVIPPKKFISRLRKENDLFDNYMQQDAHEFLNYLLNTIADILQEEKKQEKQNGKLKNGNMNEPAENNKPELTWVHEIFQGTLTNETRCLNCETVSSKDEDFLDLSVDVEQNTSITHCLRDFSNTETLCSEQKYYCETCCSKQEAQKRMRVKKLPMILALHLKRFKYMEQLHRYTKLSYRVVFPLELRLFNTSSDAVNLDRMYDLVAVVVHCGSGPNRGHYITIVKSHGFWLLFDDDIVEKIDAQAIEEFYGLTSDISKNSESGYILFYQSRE

O=C(CCl)NCc1ccc(N2CCOCC2)c(F)c1
inactive: USP42 0.396 | USP46 0.00295 | USP47 0.00631 | USP48 0.132 | USP5 0.372 | USP54 0.657 | USP7 -0.046 | USP8 0.129
